{
  "source": "PubChem BioAssay (NCI)",
  "note": "The panel holds about 83,000 compounds, 20% with a hit somewhere; the sample as a whole holds those more often.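 Values shown are percent growth following 48 h exposure of cells in 96-well plates to a single concentration of compound; below 10 was considered active.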 Values without a mark were called inactive. Calls of active or inactive are those of the source.",
  "data": [
    {"test_system": "UO-31 renal", "experiment": "NCI-60 one-dose screen, 48 h (100 = growth as untreated, 0 = no growth, -100 = all killed)", "settings": "10 µM", "protocol": "Growth inhibition of the UO-31 human tumor cell line is measured as a screen for anti-cancer activity. Cells are grown in 96 well plates and exposed to the test compound for 48 hours. Compounds are tested at a single concentration, which is 10^-5 M for most compounds. The reported endpoint is percent growth (GI% or GIPRCNT), where numbers from 0 - 100% represent growth inhibition, and numbers from -100% - 0 represent cell death. For example, a value of 40 represents 60% growth inhibition. A value of 0 means no net growth occurred over the course of the experiment. A value of -40 indicates 40% of cells at the beginning of the experiment died by the end of the experiment. A value of -100 means all cells are dead at the end of the experiment.\nNCI-60 Human Tumor Cell Lines Screen was performed using the standard one-dose NCI protocol, which is described in more detail at https://dtp.cancer.gov/discovery_development/nci-60/default.htm.\nCompounds with GIPRCNT values below 10 were considered active. Activity score was based on GIPRCNT using the following formula: […]\nScore is 0 for GIPRCNT values of 100 or above, 50 for GIPRCNT values of 0, and 100 for GIPRCNT values of -100.", "values": [
      {"smiles": "COc1cc(OC)c(S(=O)(=O)N(CCCl)CCCl)cc1C(=O)/C=C/c1ccc(C)cc1", "growth": "55.6%"},
      {"smiles": "CCOP(=O)(OCC)C(NC(C)=O)C(=O)SCCN", "note": "(stereo not given)", "growth": "81%"},
      {"smiles": "C[C@H]1[C@H](OC(=O)CCC(=O)N(CCCc2cn(-c3ccc(C#N)cc3)nn2)CCNc2ccnc3cc(Cl)ccc23)O[C@@H]2OC3(C)CC[C@H]4[C@H](C)CC[C@@H]1[C@@]24OO3", "growth": "15%"},
      {"smiles": "O=C([Se]C1C=CCCC1)c1ccc(C(=O)[Se]C2C=CCCC2)s1", "note": "(stereo not given)", "growth": "-100% (active)"},
      {"smiles": "O=C(/C=C/c1ccc(Cl)cc1Cl)c1nc2ccccc2n1Cc1ccc(Br)cc1", "growth": "50.9%"},
      {"smiles": "O=C(/C=C/c1ccc(F)cc1)c1nc2ccccc2n1Cc1ccc(Br)cc1", "growth": "-92.5% (active)"},
      {"smiles": "C#CC[Se]C(=O)c1ccc(C(=O)[Se]CC#C)s1", "growth": "47.8%"},
      {"smiles": "COCCOCCOCCOc1ccc(-n2cc(CCCN(CCNc3ccnc4cc(Cl)ccc34)C(=O)CCC(=O)O[C@@H]3O[C@@H]4OC5(C)CC[C@H]6[C@H](C)CC[C@@H]([C@H]3C)[C@@]46OO5)nn2)cc1", "growth": "16.4%"},
      {"smiles": "CC[C@]12C=CCN3CC[C@@]4(c5ccc(OC)cc5N(C)[C@H]4[C@@](O)(C(=O)OC)[C@@H]1OC(=O)CCCC[P+](C1CCCCC1)(C1CCCCC1)C1CCCCC1)[C@@H]32", "growth": "78.9%"},
      {"smiles": "CC(C)N=C([Se])NC(=O)c1ccccc1", "growth": "-99% (active)"},
      {"smiles": "C=CC[Se]C(=O)c1cncc(C(=O)[Se]CC=C)c1", "growth": "-98.4% (active)"},
      {"smiles": "COc1cc(OC)c(/C=C/C(=O)c2nc3ccccc3n2Cc2ccc(F)cc2)c(OC)c1", "growth": "82.7%"},
      {"smiles": "COC(=O)C[C@](O)(CCCC(C)C)C(=O)O[C@H]1C(OC)=C[C@@]23CCCN2CCc2cc4c(cc2[C@@H]13)OCO4", "growth": "6.22% (active)"},
      {"smiles": "COc1ccc(/C=C/C(=O)c2nc3ccccc3n2Cc2ccc(Br)cc2)cc1", "growth": "52.4%"},
      {"smiles": "CC1=C(CCC=O)C2=C(C)C3(CC3)[C@@](C)(O)C(=O)C2=C1", "growth": "-99.7% (active)"},
      {"smiles": "N#C[Se]CC(=O)Nc1cccc(C(F)(F)F)c1", "growth": "-84.2% (active)"},
      {"smiles": "Cc1c2oc3c(C)ccc(C(=O)N[C@@H]4C(=O)N[C@H](C(C)C)C(=O)N5CCC[C@H]5C(=O)N(C)CC(=O)N(C)[C@@H](C(C)C)C(=O)OC4C)c3nc-2c(C(=O)N[C@@H]2C(=O)N[C@H](C(C)C)C(=O)N3CC(=O)C[C@H]3C(=O)N(C)CC(=O)N(C)[C@@H](C(C)C)C(=O)OC2C)c(N)c1=O", "note": "(stereo not given in full)", "growth": "3.68% (active)"},
      {"smiles": "O=C(/C=C/c1ccc(Br)cc1)c1nc2ccccc2n1Cc1ccc(Br)cc1", "growth": "-66.4% (active)"},
      {"smiles": "CC1=C(COCCOC(=O)c2ccc(S(=O)(=O)F)cc2)C2=C(C)C3(CC3)[C@@](C)(O)C(=O)C2=C1", "growth": "-33.3% (active)"},
      {"smiles": "COCCOCCOCCOc1ccc(-n2cc(-c3ccc(O[C@H]4O[C@@H]5OC6(C)CC[C@H]7[C@H](C)CC[C@@H]([C@H]4C)[C@@]57OO6)cc3)nn2)cc1", "growth": "11.5%"},
      {"smiles": "O=C(NCCCCC(c1ccc(F)cc1)c1ccc(F)cc1)Nc1ccc([N+](=O)[O-])c(C(F)(F)F)c1", "growth": "0% (active)"},
      {"smiles": "CN(C)CCc1cn(C2CCC2)c2cccc(O)c12", "growth": "47.8%"},
      {"smiles": "O=C(/C=C/c1ccc(Cl)cc1)c1nc2ccccc2n1Cc1ccc(Br)cc1", "growth": "42.6%"},
      {"smiles": "C[C@H]1[C@@H](CC(=O)N[C@@H](Cc2coc3ccccc23)B(O)O)O[C@@H]2OC3(C)CC[C@H]4[C@H](C)CC[C@@H]1[C@@]24OO3", "growth": "18.3%"},
      {"smiles": "C#CC[Se]C(=O)c1ccc2n[se]nc2c1", "growth": "22.6%"},
      {"smiles": "C[C@H]1[C@@H](Oc2ccc(-c3cn(-c4ccnc5cc(Cl)ccc45)nn3)cc2)O[C@@H]2OC3(C)CC[C@H]4[C@H](C)CC[C@@H]1[C@@]24OO3", "growth": "10.7%"},
      {"smiles": "CC12CCC3(CCC(=O)NCCCNc4ccnc5cc(Cl)ccc45)[C@@](C)(OO[C@]3(C)O1)O2", "growth": "-50.1% (active)"},
      {"smiles": "COP(=O)(CC(F)(F)C(F)(F)F)OC", "growth": "-81.8% (active)"},
      {"smiles": "O=C(/C=C/c1ccc(Cl)cc1Cl)c1nc2ccccc2n1Cc1ccc(F)cc1", "growth": "36.5%"},
      {"smiles": "CC[C@]12C=CCN3CC[C@@]4(c5ccc(OC)cc5N(C)[C@H]4[C@@](O)(C(=O)OC)[C@@H]1OC(=O)CCC[P+](c1ccc(F)cc1)(c1ccc(F)cc1)c1ccc(F)cc1)[C@@H]32", "growth": "81.5%"},
      {"smiles": "O=C(/C=C/c1ccccc1)c1nc2ccccc2n1Cc1ccc(Br)cc1", "growth": "-94.9% (active)"},
      {"smiles": "O=C(/C=C/c1ccco1)c1nc2ccccc2n1Cc1ccc(F)cc1", "growth": "46.8%"},
      {"smiles": "CC[C@@]12CC(C(=O)OC)=C3Nc4cc5c(cc4[C@@]34CCN(C[C@H]3O[C@H]31)[C@@H]24)[C@@H]1[C@H](O5)[C@@H](O)[C@@]2(CC)CC(C(=O)OC)=C3Nc4cc(OC)ccc4[C@@]34CCN1[C@@H]24", "growth": "10.1%"},
      {"smiles": "O=C(/C=C/c1cccc(Br)c1)c1nc2ccccc2n1Cc1ccc(Br)cc1", "growth": "-57.3% (active)"},
      {"smiles": "C#CCCCN(CCNc1ccnc2cc(Cl)ccc12)C(=O)CCC(=O)O[C@@H]1O[C@@H]2OC3(C)CC[C@H]4[C@H](C)CC[C@@H]([C@H]1C)[C@@]24OO3", "growth": "14.3%"},
      {"smiles": "CC12OOC(C)(OO1)C2CCC(=O)NCCNc1ccnc2cc(Cl)ccc12", "note": "(stereo not given)", "growth": "76.1%"},
      {"smiles": "CC(C)N=C([Se])NC(=O)c1cccs1", "growth": "12.4%"},
      {"smiles": "COc1cc(OC)c(S(=O)(=O)N(CCCl)CCCl)cc1C(=O)/C=C/c1cc(OC)c(OC)c(OC)c1", "growth": "-93.9% (active)"},
      {"smiles": "O=C(/C=C/c1ccco1)c1nc2ccccc2n1Cc1ccc(Br)cc1", "growth": "34.4%"},
      {"smiles": "CC(=O)Oc1ccccc1C(=O)[Se]C(=NC(C)C)NC(C)C", "growth": "-100% (active)"}
    ]}
  ]
}
